# In the supplement of paper PMC9950053:
# Counter-ions that a name gives are not always drawn.
# Legend:
# Details in all cases: 10 µM; exposure time: 3 h pre-incubation + 3 h imaging
# [1] = system: Danio rerio larvae (5 dpf); assay: startle (activity period 16 minus period 15, 20-s interval sound) minus DMSO control (percentage points); higher = stronger startle response than DMSO larvae
# Method in brief: (§1)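 Wild-type 5 dpf zebrafish larvae were exposed to compounds at 10 µM final for 3 h before and 3 h during imaging at 28.5 °C. Larvae were imaged every 6 s and tracked by Z-LaP Tracker. Detections below 0.5 probability and larvae moving under 1% of the time were excluded. Each behavioural measure is the group mean (n = 48) minus the DMSO control mean (n = 844), in percentage points.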
# [2] = system: Danio rerio larvae (5 dpf); assay: combined upward orientation toward moving lines (periods 7-14) minus DMSO control (percentage points); higher = more orientation with moving lines than DMSO larvae
# Method in brief: as §1
# [3] = system: Danio rerio larvae (5 dpf); assay: combined optomotor response (time in upper well half, down vs up moving lines, periods 7-14) minus DMSO control (percentage points); higher = stronger optomotor response than DMSO larvae
# [4] = system: Danio rerio larvae (5 dpf); assay: habituation (activity change first vs second 5 min of 1-s interval sound, period 17) minus DMSO control (percentage points); higher = larger habituation measure than DMSO larvae
# Method in brief: as §1
# [5] = system: Danio rerio larvae (5 dpf); assay: 1-h baseline activity (% time moving, periods 1-6) minus DMSO control (percentage points); higher = more locomotor activity than DMSO larvae
# Method in brief: as §1
# [6] = system: Danio rerio larvae (5 dpf); assay: excitability (activity period 17 minus period 16, 1-s interval sound) minus DMSO control (percentage points); higher = more acoustic excitability than DMSO larvae
# Method in brief: as §1
compound,measurement,setting,value
CCN(CC)CCNC(=O)c1c(C)[nH]c(/C=C2\C(=O)Nc3ccc(F)cc32)c1C [Sunitinib malate],startle,[1],-2.14
same,combined upward orientation toward moving lines,[2],-5.61
same,combined optomotor response,[3],2.67
CC#C[C@]1(O)CC[C@H]2[C@@H]3CCC4=CC(=O)CCC4=C3[C@@H](c3ccc(N(C)C)cc3)C[C@@]21C [Mifepristone],startle,[1],0.533
same,habituation,[4],-3.13
same,combined optomotor response,[3],8.07
COC(c1ccccc1)(c1ccccc1)[C@H](Oc1nc(C)cc(C)n1)C(=O)O [Ambrisentan],combined upward orientation toward moving lines,[2],-0.152
same,habituation,[4],4.59
same,combined optomotor response,[3],0.559
CC(c1cc2ccccc2s1)N(O)C(N)=O (stereo not given) [Zileuton],startle,[1],-0.862
same,combined upward orientation toward moving lines,[2],-7.03
same,habituation,[4],7.74
same,combined optomotor response,[3],-0.859
COc1cc2nc(N3CCN(C(=O)c4ccco4)CC3)nc(N)c2cc1OC [Prazosin hydrochloride],1-h baseline activity,[5],-4.14
same,startle,[1],4.64
C/C(O)=C(\C#N)C(=O)Nc1ccc(C(F)(F)F)cc1 [Teriflunomide],startle,[1],-2.62
same,combined optomotor response,[3],-4.96
CC1=Nc2ccc(Cl)cc2S(=O)(=O)N1 [Diazoxide],startle,[1],-4.34
same,combined optomotor response,[3],2.18
Cc1nc(Nc2ncc(C(=O)Nc3c(C)cccc3Cl)s2)cc(N2CCN(CCO)CC2)n1 [Dasatinib],combined upward orientation toward moving lines,[2],-11
same,combined optomotor response,[3],-2.04
N#Cc1ccc(C(c2ccc(C#N)cc2)n2cncn2)cc1 [Letrozole],startle,[1],6.54
same,combined optomotor response,[3],-0.923
Cc1cccc(C)c1OCC(C)N (stereo not given) [Mexiletine hydrochloride],combined upward orientation toward moving lines,[2],-1.93
same,combined optomotor response,[3],2.6
N[C@@H]1[C@H]2CN(c3nc4c(cc3F)c(=O)c(C(=O)O)cn4-c3ccc(F)cc3F)C[C@@H]12 [Trovafloxacin mesylate],excitability,[6],12.2
same,combined upward orientation toward moving lines,[2],-3.7
CNC(=O)c1ccccc1Sc1ccc2c(/C=C/c3ccccn3)n[nH]c2c1 [Axitinib],combined upward orientation toward moving lines,[2],4.21
same,combined optomotor response,[3],3.98
NS(=O)(=O)c1cc(C(=O)O)c(NCc2ccco2)cc1Cl [Furosemide],startle,[1],-3.94
COC(=O)C1=C(C)NC(C)=C(C(=O)OC(C)C)C1c1cccc2nonc12 (stereo not given) [Isradipine],startle,[1],-8.8
same,combined optomotor response,[3],-14.7
CCOC(=O)[C@H](CCc1ccccc1)N[C@@H](C)C(=O)N1[C@H](C(=O)O)C[C@@H]2CCC[C@@H]21 [Ramipril],startle,[1],-0.503
same,combined optomotor response,[3],3.49
COc1ccc([C@@H]2Sc3ccccc3N(CCN(C)C)C(=O)[C@@H]2OC(C)=O)cc1 [Diltiazem hydrochloride],startle,[1],1.21
same,combined optomotor response,[3],1.37
CCc1c2c(nc3ccc(OC(=O)N4CCC(N5CCCCC5)CC4)cc13)-c1cc3c(c(=O)n1C2)COC(=O)[C@]3(O)CC,combined upward orientation toward moving lines,[2],-3.82
Cc1nnc(C(C)C)n1C1C[C@H]2CC[C@@H](C1)N2CC[C@H](NC(=O)C1CCC(F)(F)CC1)c1ccccc1 (stereo in doubt) [Maraviroc],combined upward orientation toward moving lines,[2],-1.2
same,combined optomotor response,[3],0.791
CO[C@H]1/C=C/O[C@@]2(C)Oc3c(C)c(O)c4c(O)c(c5c(nc6cc(C)ccn65)c4c3C2=O)NC(=O)/C(C)=C\C=C\[C@H](C)[C@H](O)[C@@H](C)[C@@H](O)[C@@H](C)[C@H](OC(C)=O)[C@@H]1C [Rifaximin],combined upward orientation toward moving lines,[2],-3.95
same,combined optomotor response,[3],2.32
C#C[C@]1(O)CC[C@H]2[C@@H]3CCC4=CC(=O)CC[C@@H]4[C@H]3CC[C@@]21CC [Levonorgestrel],1-h baseline activity,[5],-8.79
same,startle,[1],-4.23
same,combined optomotor response,[3],6.62
CCCCNc1cc(C(=O)O)cc(S(N)(=O)=O)c1Oc1ccccc1 [Bumetanide],startle,[1],3.28
same,combined optomotor response,[3],9.27
CCCCC1=NC2(CCCC2)C(=O)N1Cc1ccc(-c2ccccc2-c2nnn[nH]2)cc1 [Irbesartan],combined upward orientation toward moving lines,[2],-8.87
same,combined optomotor response,[3],-4.91
COc1ccccc1OCCNCC(O)COc1cccc2[nH]c3ccccc3c12 (stereo not given) [Carvedilol],startle,[1],3.72
same,combined optomotor response,[3],-1.8
Cc1ccc(N(CC2=NCCN2)c2cccc(O)c2)cc1 [Phentolamine Mesylate],combined upward orientation toward moving lines,[2],4.89
same,combined optomotor response,[3],7.07
C[C@]12CC[C@@H]3c4ccc(O)cc4C[C@@H](CCCCCCCCC[S+]([O-])CCCC(F)(F)C(F)(F)F)[C@H]3[C@@H]1CC[C@@H]2O (stereo not given in full),1-h baseline activity,[5],8.32
same,combined upward orientation toward moving lines,[2],0.781
same,combined optomotor response,[3],2.46
CN(C)CCc1c[nH]c2ccc(Cn3cncn3)cc12 [Rizatriptan benzoate],startle,[1],4.04
same,combined optomotor response,[3],6.97
C=C1[C@H](CO)[C@@H](O)C[C@@H]1n1cnc2c(=O)[nH]c(N)nc21 [Entecavir],startle,[1],3.99
same,combined optomotor response,[3],3.44
CC(C)N(CCCCOCC(=O)NS(C)(=O)=O)c1cnc(-c2ccccc2)c(-c2ccccc2)n1 [Selexipag],1-h baseline activity,[5],1.65
same,combined upward orientation toward moving lines,[2],-4.38
same,combined optomotor response,[3],4.06
CN1CC2c3ccccc3Oc3ccc(Cl)cc3C2C1 (stereo not given) [Asenapine maleate],combined upward orientation toward moving lines,[2],-7.05
same,habituation,[4],-12.6
same,combined optomotor response,[3],-7.09
